Measurements taken from PubChem BioAssay (NCI).
Several values for one entry are separate records, joined by “and”; a condition that tells them apart may be missing. Identical values can stand only once. About 83,000 compounds went through this panel and 20% of them were active in at least one assay; those are over-represented in the sample as a whole.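 Each cell line was grown in a 96-well plate and treated with one concentration of compound for 48 hours. Values below 10 were considered active.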 Activity calls are given as the source filed them.

System: IGROV1 ovarian
Experiment: NCI-60 one-dose screen, 48 h (100 = growth as untreated, 0 = no growth, -100 = all killed)
Conditions: 10 µM unless noted
Method: Growth inhibition of the IGROV1 human tumor cell line is measured as a screen for anti-cancer activity. Cells are grown in 96 well plates and exposed to the test compound for 48 hours. Compounds are tested at a single concentration, which is 10^-5 M for most compounds. The reported endpoint is percent growth (GI% or GIPRCNT), where numbers from 0 - 100% represent growth inhibition, and numbers from -100% - 0 represent cell death. For example, a value of 40 represents 60% growth inhibition. A value of 0 means no net growth occurred over the course of the experiment. A value of -40 indicates 40% of cells at the beginning of the experiment died by the end of the experiment. A value of -100 means all cells are dead at the end of the experiment.
NCI-60 Human Tumor Cell Lines Screen was performed using the standard one-dose NCI protocol, which is described in more detail at https://dtp.cancer.gov/discovery_development/nci-60/default.htm.
Compounds with GIPRCNT values below 10 were considered active. Activity score was based on GIPRCNT using the following formula: […]
Score is 0 for GIPRCNT values of 100 or above, 50 for GIPRCNT values of 0, and 100 for GIPRCNT values of -100.

Row | Structure (SMILES) | growth
1 | Brc1ccc2[nH]cc(-c3nn4cc(-c5nccs5)nc4s3)c2c1 | 32% (inactive)
2 | CCN(CC)CCOc1ccc(C(=C(c2ccccc2)C2CCCC2)c2ccc(OCCN(CC)CC)cc2)cc1 | -40.4% (active)
3 | COc1cc(/C=C2/C(=O)Nc3ccc(Cl)cc32)ccc1OCc1ccc(Cl)cc1 | 77.3% (inactive)
4 | C/C(=C(/C)C1CC1CCNC1CCC(NC(=O)OC(C)(C)C)CC1)c1ccccc1 (stereo not given) | 72.1% (inactive)
5 | CCCc1[nH]c(-c2cc(N)ccc2Cl)c2c1C(=O)CCCC2 | 91.6% (inactive)
6 | NS(=O)(=O)c1nnc(/N=C/c2c(O)[nH]c3ccccc23)s1 | 76.5% (inactive)
7 | CCN(CC)c1ccc(/C=N/NC(=O)c2ccc(NS(C)(=O)=O)cc2)c(O)c1 | 20.3% (inactive)
8 | C[C@H](Nc1ncnc2ccc(-c3cnc(Cl)c(NS(C)(=O)=O)c3)cc12)c1ccccc1 | -28.8% (active)
9 | CC(=O)/C(N=Nc1ccc2oc(=O)ccc2c1)=C(\C)O | 32.4% (inactive)
10 | COc1ccc(-c2cc(-c3ccc(N(C)C)cc3)n3c(n2)nc2ccccc23)cc1 | 77.6% (inactive)
11 | CC(O)c1cccc(/C(N)=N/C(N)=N/c2nc3ccccc3s2)c1 (stereo not given) | 92.5% (inactive)
12 | CCCCCCOC(=O)c1cc(-c2ccc(F)cc2)nc2ccccc12 | 88.3% (inactive)
13 | O=C(CCCCCCN1CC(=O)N2[C@@H](c3ccc(Cl)s3)c3[nH]c4ccccc4c3C[C@H]2C1=O)NO | -20.6% (active)
14 | O=C(COc1ccc(/C=C2\C(=O)Nc3ccc(F)cc32)cc1)Nc1ccccc1 | 109% (inactive)
15 | O=S1SC(c2ccccc2)=NN1c1cc(F)cc(F)c1 (stereo not given) | 53.8% (inactive)
16 | O=C(CSc1nc2ccccc2c(=O)n1-c1ccccc1)N/N=C/c1ccc(Oc2ccc(Cl)cc2)cc1 | 49.1% (inactive)
17 | CC(C)(C)OC(=O)Nc1ccc(-c2cccc(Oc3ccc4nnc(Cl)n4n3)c2)cc1 | 98.8% (inactive)
18 | Nn1c(=O)n(-c2cccc(C(F)(F)F)c2)c(=O)c2cc(-c3ccc(F)cc3F)ccc21 | 20.9% (inactive)
19 | N#C/C(=C\c1ccc(-c2ccc(Cl)cc2)o1)C(=O)Nc1ncc(Cc2ccc(Br)cc2)s1 | 7.06% (active)
20 | O=C(CCCCCCNC(=O)C(O)(O)C(F)(F)F)Nc1ncc(-c2ccc(Br)cc2)s1 | -21.8% (active)

Row | Structure (SMILES) | growth
21 | CCOC(=O)c1c(N)c(C#N)cn1Cc1ccc(Cl)cc1Cl | 63.3% (inactive)
22 | COc1ccccc1Cn1cc(C#N)c(N)c1C(=O)c1ccc(Br)cc1 | 91.6% (inactive)
23 | N#C/C(=N\Nc1ccc(F)cc1)C(=O)Nc1cc(-c2ccccc2)nn1-c1ccccc1 | 24.7% (inactive)
24 | O=C(Nc1ccc(N=Cc2c(O)[nH]c3ccccc23)cc1)Nc1ccc(S(=O)(=O)Nc2ncccn2)cc1 | 112% (inactive)
25 | COc1cc2oc(-c3cccc(NC(=O)[C@@H](N)C(C)C)c3)cc(=O)c2c(OC)c1OC | 103% (inactive)
26 | CS(=O)(=O)c1ccc(/C(=N/N=C(N)N)c2ccc(Cl)cc2)cc1 | 85.6% (inactive)
27 | Cc1ccccc1NC(=O)Nc1nc2ccc([N+](=O)[O-])cc2s1 | 22.6% (inactive)
28 | O=C(CSc1nc2ccccc2c(=O)n1-c1ccccc1)Nc1ccc(S(=O)(=O)Nc2nccs2)cc1 | 83% (inactive)
29 | O=C(NNc1nc2cc(F)cc(F)c2n2cccc12)c1cccnn1 | 13.5% (inactive)
30 | CCOP(=O)(OCC)OC[C@]12CCC(C)(C)CC1C1=CC[C@@H]3[C@@]4(C)CCCNC(C)(C)[C@@H]4CC[C@@]3(C)[C@]1(C)CC2 (stereo not given in full) | 44.5% (inactive)
31 | CC(Nc1c(C#N)cnc2ccc(-c3cncc(-c4n[nH]c(=O)o4)c3)cc12)c1ccccc1 (stereo not given) | -20% (active)
32 | CSc1ccc(/C(=N/N=C(N)N)c2ccc(Cl)cc2)cc1 | 4.76% (active)
33 | CC(C)[C@H]1c2[nH]c3ccccc3c2C[C@H]2C(=O)N(CCCCCCC(=O)NO)CC(=O)N12 | 92.9% (inactive)
34 | COc1cccc2c1[C@H](OC)[C@]13O[C@@]1(C2=O)[C@H](O)[C@H](C)[C@@](O)(C(=O)[C@@H]1O[C@H]1C)[C@@H]3O | 7.69% (active)
35 | COc1ccc(/C=N/N=C(/c2ccccc2)c2ccc3nc(-c4ccc(Cl)cc4)[nH]c3c2)cc1 | 97.5% (inactive)
36 | CCOC(=O)C1=C(C)NC(C)=C(C(=O)OC(C)C)C1c1cccc(C#N)c1 (stereo not given) | 103% (inactive)
37 | CCC(=C(c1ccc(OCCN(C)C)cc1)c1ccc(OCCN(C)C)cc1)c1ccc(Cl)cc1 | -76.8% (active)
38 | Cc1cc2nc3c4cc(C#N)ccc4n(CCN(C)C)c3nc2cc1C | -1.99% (active)
39 | Cc1ccc(C)c(NC2=C(Cl)C(=O)c3nc(C)ccc3C2=O)c1 | -66.8% (active)
40 | C/C=C/CC(C)C(O)[C@H](NC(=O)[C@@H]1CCCN1C(=O)[C@](C)(CC)NC(=O)CCCCCCCCC)C(=O)N[C@@](C)(CC)C(=O)N[C@@H](CCC(N)=O)C(=O)N[C@H](CCC(N)=O)C(=O)NC(C)(C)C(=O)NC(C)(C)C(=O)N[C@@H](CCC(N)=O)C(=O)N[C@H](CC(C)C)C(=O)N[C@H](CO)CC(C)C (stereo not given in full) | 52.1% (inactive) and -14.1% (active)
